# The list is not random: actives were taken first. Their share in the collection is about 5%.
# HEK293 cAMP cs: qHTS Assay for Agonists of the Thyroid Stimulating Hormone Receptor: Activators of Intracellular cAMP Concentrations in Parental HEK 293 | actives 2.5% (n = 73,000) | Potency, µM (highest dose often 57.1 µM), for inactives: top-dose activation, usual class: activators | parental HEK293 CNG cAMP sensor, membrane potential fluorescence; also: % of control where 0% means no effect; nearly all actives have a fitted effect of over 55% in size
#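 Counterscreen for endogenous-receptor signalling: CNG-channel HEK 293 cells report cAMP rise by membrane depolarization. After 60 min dye equilibration with 100 uM RO 20-1724, compounds incubated 30 min before bottom-read fluorescence at 590 nm.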
# Caspase-1 inhib: qHTS Assay for Allosteric/Competitive Inhibitors of Caspase-1. P29466. Caspase-1 enzyme, Ac-WEHD-AFC fluorogenic rate. Potency, µM (highest dose often 57.5 µM), without a hit: at the top dose activity change, negative = inhibition, usual class: inhibitors. AID 900, 2007. actives 0.03% (n = 75,000);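 also: plate controls were vehicle for no effect and no substrate for full effect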
# Casp7 inh: qHTS Assay for Allosteric/Competitive Inhibitors of Caspase-7 | recombinant caspase-7, Ac-DEVD-AFC fluorescence rate | P55210 | actives 0.02% (n = 75,000) | Potency, µM (top dose mostly 57.5 µM), without a hit: at the top dose activity change, negative = inhibition, usual class: inhibitors | AID 889, 2007; active = well fitted inhibition curve with a large enough effect in the main read-out, with a control signal flat, not every such curve was filed as active; inconclusive = small, poorly fitted or top-dose-only effect, or a change in a side signal; also: % of control where 0% means no effect
# USP2a inhib: qHTS Assay for Inhibitors of Ubiquitin-specific Protease USP2a | USP2a enzymatic assay, qHTS inhibition | Potency, µM (top dose mostly 38.3 µM), without a hit: at the highest dose activity change, negative = inhibition, actives largely listed as inhibitors | actives 0.1% (n = 60,000) | AID 927, 2007; also: nearly all actives have a fitted effect of over 60% in size
#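 Coupled readout: USP2-cleaved Ub-PLA2 (20nM final) turns over NBD C6-HPC (20uM final), Ex 460nm/Em 535nm after 2.5 h, time-zero read flagging artifacts. Enzyme (20nM final, pH 8.0 Tris) given 30 min RT with compound first; NEM defines full inhibition.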
# CRE-bla Fsk: Cell signaling CRE-BLA (Fsk stim); actives 2.5% (n = 71,000); AID 662, 2007; Potency, µM (series often up to 38.2 µM), for inactives: at the highest dose activity change, negative = inhibition, usual class: activators; CHO CRE-bla reporter (cAMP response element driving beta-lactamase), forskolin EC10, beta-lactamase ratio; active = well fitted activation curve with a large enough effect in the signal ratio, with a control signal flat, not every such curve was filed as active; inconclusive = small, poorly fitted or top-dose-only effect, or effect the other way, or a change in a side signal; the % refers to the signal ratio; also: % of control where 0% means no effect
#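 Using CellSensor CRE-bla CHO cells in Opti-MEM with 0.5% dialyzed FBS, compounds were titrated with EC10 NKH 477 for 3 h at 37 °C. CCF4 ratio (460/530 nm) gave %Activity; AC50 derived.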
# TSHR agonist: qHTS Assay for Agonists of the Thyroid Stimulating Hormone Receptor. Thyrotropin receptor (Homo sapiens), P16473. HEK293-CNG-TSHR cells (CNG channel as cAMP sensor), membrane potential dye, cAMP. Potency, µM (top dose mostly 57.1 µM), for the others: at the highest dose activation, actives largely listed as activators. actives 0.48% (n = 73,000). AID 926, 2007; active = well fitted activation curve with a large enough effect in the main read-out, with a control signal flat, not every such curve was filed as active; inconclusive = small, poorly fitted or top-dose-only effect, or a change in a side signal; inactive = no such curve, though single readings can be large or run the other way; % of control where 0% means no effect;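 also: the control signal comes from parental cells without the receptor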
#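 cAMP rise detected as CNG-channel membrane depolarization by fluorescent dye (emission 590 nm), 30 min after compound, following 60 min dye loading containing 100 uM RO 20-1724 at room temperature. Cells: TSHR/CNG HEK 293, with parental CNG HEK 293 as control.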
# Numbers without * were called inactive; ? = inconclusive; nt = not tested or not shown; [ ] = another dose, or the depositor's remark. Unless noted, calls follow the shape of the dose curve; as a rule, active = well fitted curve in the direction sought with a large enough effect; inconclusive = small, poorly fitted or top-dose-only effect, or another doubt; inactive = no such curve, though single readings can be large; an effect the other way counts as inactive or inconclusive. Potency is read from the fitted curve at half-maximal effect.
SMILES,HEK293 cAMP cs,Caspase-1 inhib,Casp7 inh,USP2a inhib,CRE-bla Fsk,TSHR agonist
O=C(c1noc2c1CCc1ccccc1-2)N1CCCc2ccccc21,25µM*,-2%,-3%,-27%,-11%,?
CCCCOc1cccc(OCCCC)c1C(=O)Nc1cc(C)on1,2µM*,0%,0%,-5%,?,?
CCc1nnc2n1N=C(c1ccc(-c3ccc(Cl)cc3Cl)o1)CS2,10%,2%,-4%,38%,5%,12%[11.4 µM]
CCOC(=O)c1c(C)oc2ccc(NS(=O)(=O)c3ccc4c5c(cccc35)C(=O)N4)cc12,10%,-16%,-17%,-86%,?,25µM*
c1ccc(CCNc2c3c(nc4ncnn24)CCC3)cc1,6.3µM*,3%,2%,13%,-4%,?
c1ccc2sc(SCN(C3CCCCC3)C3CCCCC3)nc2c1,-3%[11.4 µM],0%[11.5 µM],-1%[11.5 µM],nt,-2%[7.6 µM],0%[11.4 µM]
Clc1ccccc1C(Nc1ncccn1)Nc1ncccn1,-1%[11.4 µM],-4%[11.5 µM],-1%[11.5 µM],nt,-3%[7.6 µM],-1%[11.4 µM]
O=S(=O)(c1ccccc1)N1CCC2(CCCN(c3ccccc3)C2)CC1,25µM*,-7%,-3%,15%,8%,?
O=C(Nc1ccccc1N1CCN(C(=O)c2ccc(Cl)cc2)CC1)c1cc2ccccc2o1,?,-3%,-5%,32%,?,?
COCCn1c(=O)c(-c2cc(F)cc(F)c2)nc2cnc(N3CCOCC3)nc21,?,nt,?,64%,6.3µM*,?
Cc1cccc(OCc2nc(C#N)c(N3CC(C)CC(C)C3)o2)c1 (stereo unspecified),6.3µM*,-1%,-4%,nt,3%,?
CCN1CCN(Cc2nc3c(c(=O)n(C)c(=O)n3C)n2CCc2ccccc2)CC1,?,-4%,2%,nt,?,?
O=C1C(=O)c2ccccc2C(O)=C1Cc1ccccc1,-5%[11.4 µM],0%[11.5 µM],-1%[11.5 µM],nt,-5%[7.6 µM],2%[11.4 µM]
Cc1cc2n(n1)C(c1ccc(N(C)C)cc1)Nc1ccccc1-2 (stereo unspecified),-16%,nt,?,2%,7.9µM*,-3%
O=C(/C=C\c1ccc(O)cc1)c1ccc(O)cc1O,-18%,2%,-3%,-8%,?,-24%
CCn1c(=O)c(C(=O)NCc2ccccn2)c(O)c2ccccc21,?,-4%,6%,14%,7.9µM*,?
CN(C)CCCCN1CCc2c(n(C)c3ccccc23)C1=O,12%[11.4 µM],3%[11.5 µM],0%[11.5 µM],nt,-3%[7.6 µM],4%[11.4 µM]
CCN(CC)CCNC(=O)c1cc2c(-c3ccc(Cl)cc3)nn(C)c2s1,25%,2%,-1%,nt,?,17%
CCCNC(=O)CS(=O)(=O)Cc1nc(-c2cccc(OC)c2)oc1C,16%,1%,-1%,nt,-1%,13%
CCOC(=O)c1cc2sc(C)cc2n1CC(=O)N1CCc2ccccc21,7.9µM*,-1%,0%,96%,-6%,?
CCOc1ccc(C(=O)Nc2cc(C)on2)cc1OCC,2%,-1%,0%,-7%,6%,-15%
Cc1cccc(-c2noc(CN(C(=O)c3ccc4c(c3)OCO4)C(C)C)n2)c1,32µM*,-1%,-5%,-26%,-13%,?
O=C(CSc1ccc(-c2ccccc2)nn1)N1CCOCC1,-8%,0%,-1%,3%,13%,-13%
COc1ccc(N2CCN(Cc3nc4c(c(=O)n(C)c(=O)n4C)n3CCc3ccccc3)CC2)cc1,?,-1%,-2%,nt,?,?
COC(=O)C(C#N)c1nc2ccccc2nc1N1CCCC1 (stereo unspecified),9%,?,-28%,-3%,10µM*,0%
SMILES,HEK293 cAMP cs,Caspase-1 inhib,Casp7 inh,USP2a inhib,CRE-bla Fsk,TSHR agonist
COc1nnc(-c2ccc(N3CCOCC3)c(NC(=O)c3ccco3)c2)c2ccccc12,7%,-1%,-2%,17%,2µM*,21%
Cc1noc(C)c1C(=O)N1CCC2(CC1)CCN(C(c1ccccc1)c1ccccc1)CC2,22%,-1%,-1%,57%,-9%,32µM*
COc1ccc(Cc2nc(-c3cccs3)no2)cc1OC,?,-2%,-2%,nt,4µM*,?
O=C(c1ccco1)c1nnn(Cc2ccccc2)c1-c1ccccc1,32µM*,-4%,-4%,-2%,?,?
C[C@]1(c2ccccc2)O[C@@H]2C[C@@H]3[C@@H]4CCC5=CC(=O)C=C[C@@]5(C)[C@]4(F)[C@H](O)C[C@]3(C)[C@@]2(C(=O)CO)O1,-15%[11.4 µM],4%[11.5 µM],-1%[11.5 µM],nt,2%[7.6 µM],-5%[11.4 µM]
Cc1oc(-c2ccccc2F)nc1CS(=O)(=O)CC(=O)N1CCOCC1,32µM*,-5%,-2%,nt,-2%,?
N/C(CC/C(N)=N/O)=N\O,0%[11.4 µM],-5%[11.5 µM],0%[11.5 µM],nt,5%[7.6 µM],7%[11.4 µM]
C[C@H](N)C(=O)OC(C)(C)Cc1ccc(Cl)cc1,-3%,2%,0%,2%,-3%,-5%
O=c1cc(CSc2nnc(-c3cccs3)n2Cc2ccccc2)nc2sc3ccccc3n12,10µM*,-5%,-20%,-1%,?,?
CC(C)CCC[C@@H](C)[C@@H]1CC[C@@H]2[C@H]3CC[C@H]4C[C@@H](N)CC[C@@]4(C)[C@@H]3CC[C@]21C,4%[11.4 µM],1%[11.5 µM],-3%[11.5 µM],nt,4%[7.6 µM],-3%[11.4 µM]
c1ccc(-c2nc(N3CCCCCC3)nc(-n3ccnc3)n2)cc1,30%,-1%,-1%,9%,15%,4µM*
Cc1cccc(CSC2=NCCN2C(=O)c2ccc(Br)o2)c1,32µM*,-9%,-6%,nt,?,?
COc1ccccc1-c1nc(C#N)c(NCc2ccc(F)cc2)o1,-2%,-4%,1%,3%,13µM*,9%
CCOC(=O)NC(=O)CSc1nnc(C)s1,3%,0%,1%,-15%,4%,3%
Cc1ccc(S(=O)(=O)OC2CCN(C)CC2)cc1,1%[11.4 µM],-1%[11.5 µM],-2%[11.5 µM],nt,?,-3%[11.4 µM]
c1ccc([C@H](c2cccc3c2ccc2ccccc23)[C@H](c2ccccc2)c2cccc3c2ccc2ccccc23)cc1,-2%[11.4 µM],1%[11.5 µM],-2%[11.5 µM],nt,19%[7.6 µM],-4%[11.4 µM]
COc1ccc(CNc2oc(COc3ccccc3)nc2C#N)cc1,6%,-2%,-7%,nt,nt,nt
C=CCNc1oc(-c2cccc3ccccc23)nc1C#N,-8%,nt,?,-2%,13µM*,-15%
CC(=O)OC[C@H]1O[C@@H](CCO/N=C2/[C@H]3O[C@@H]3[C@@H](O)[C@H]3[C@H]2CCn2c(=O)n(-c4ccccc4)c(=O)n23)C=C[C@@H]1OC(C)=O,-4%[11.4 µM],3%[11.5 µM],-4%[11.5 µM],nt,nt,-5%[11.4 µM]
Cc1cc(=O)oc2cc(OC(C)C(=O)N3CCCc4ccccc43)ccc12 (stereo unspecified),25µM*,-1%,2%,53%,5%,?
COc1cc2c(cc1OC)-c1cc3nc4ccccc4nc3n1C(C)(C)C2,-1%,nt,?,nt,?,2%
